Laboratory results taken from the supplement of paper PMC10849652.
Of roughly 7,900 targets only a part is listed; those with a hit were picked by preference. About 0.6% of all pairs of compound and target were hits. A number with no mark means an inactive call.

How the values were obtained:
Test in all cases: log2 fold change, soluble protein after heating vs DMSO (PISA); higher = thermal stabilisation; K562 cells, 10 uM, 30 min; active = over 0.2 and 3.5 SD of the protein, either way, in both replicates (recomputed)
[1] = compound: CC[C@@H]1C(=O)N(C)c2cnc(Nc3ccc(C(=O)NC4CCN(C)CC4)cc3OC)nc2N1C1CCCC1
Method in brief: (§1)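 K562 cells at 2×10^6 cells/mL were exposed to 10 μM compound for 30 min, then aliquots were heated for 3 min across 48°C-58°C, pooled, and extracted in PBS containing 0.5% NP-40 at 4°C. The supernatant after 21,000xg for 90 min was taken as soluble protein and measured by TMTpro 16plex LC-MS/MS with channel sums equalised. Thermal stability is reported relative to control samples, with values from duplicates. Fold changes are given on a log2 scale.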

[2] = compound: CC[C@@H]1C(=O)N(C)c2cnc(Nc3ccc(C(=O)N[C@H]4CC[C@H](N5CCN(CC6CC6)CC5)CC4)cc3OC)nc2N1C(C)C [volasertib]
Method in brief: as §1

[3] = compound: CC[C@H](C)N1C=C(C2=C(C=C(C=C21)C3=CN=C(C=C3)N4CCNCC4)C(=O)NCC5=C(C=C(NC5=O)C)C)C
Method in brief: as §1

[4] = compound: CC[C@H](C)[C@@H](C(=O)N[C@@H]([C@@H](C)O)C(=O)N[C@@H](CC(C)C)C(=O)[C@]1(CO1)C)NC(=O)[C@H]([C@@H](C)CC)N(C)C(=O)C [epoxomicin]
Method in brief: as §1

[5] = compound: CCn1c(C(=O)N(C2CC2)C2CC2)cc2c3c(ncn3C)c(Nc3cc(C)n(C)n3)nc21
Method in brief: as §1

[6] = compound: CCn1cc(-c2ccnc3[nH]c(-c4cccc(CN(C)C)c4)cc23)c(-c2ccc(NC(=O)N(C)C)cc2)n1
Method in brief: as §1

[7] = compound: CN(C)CC(=O)Nc1ccc2[nH]c(=O)c3ccccc3c2c1
Method in brief: as §1

[8] = compound: CN(CCOC1=CC=C(C=C1)C[C@H]2C(=O)NC(=O)S2)C3=CC=CC=N3 (racemic) [rosiglitazone]
Method in brief: as §1

[9] = compound: CN1C2=C(C3=C1C(=O)N(N=C3)CC4=CC(=CC=C4)N)SC(=C2)S(=O)C
Method in brief: as §1

[10] = compound: CN1CCC(CNc2ccc3ncc(-c4cccc(OC(F)(F)F)c4)n3n2)CC1
Method in brief: as §1

[11] = compound: CN1CCN(CCOc2cc(OC3CCOCC3)c3c(Nc4c(Cl)ccc5c4OCO5)ncnc3c2)CC1 [saracatinib]
Method in brief: as §1

[12] = compound: CN1CCN(c2nc(C3=C(c4c[nH]c5ccccc45)C(=O)NC3=O)c3ccccc3n2)CC1 [sotrastaurin]
Method in brief: as §1

[13] = compound: CN1CC[C@H](c2c(O)cc(O)c3c(=O)cc(-c4ccccc4Cl)oc23)[C@H](O)C1 [alvocidib]
Method in brief: as §1

[14] = compound: CN1CCc2c(c3ccccc3n2Cc2ccc(C(=O)NO)cc2)C1 [Tubastatin A]
Method in brief: as §1

[15] = compound: CNC(=O)C1=CC=CC=C1NC2=NC(=NC=C2Cl)NC3=C(C=C(C=C3)N4CCOCC4)OC
Method in brief: as §1

[16] = compound: CNC(=O)c1ccc(Nc2ncc(C(F)(F)F)c(NCc3nccnc3N(C)S(C)(=O)=O)n2)cc1 [defactinib]
Method in brief: as §1

[17] = compound: CNCc1ccc(-c2[nH]c3cc(F)cc4c3c2CCNC4=O)cc1 [rucaparib]
Method in brief: as §1

[18] = compound: CNc1nc(-c2ccc3c(N)n[nH]c3c2)cc(N2C[C@@H](C(=O)NC3CCCCC3)CC[C@H]2C)n1
Method in brief: as §1

[19] = compound: COC(=O)N[C@@H](C)CNc1nccc(-c2cn(C(C)C)nc2-c2cc(Cl)cc(NS(C)(=O)=O)c2F)n1 [encorafenib]
Method in brief: as §1

[20] = compound: COC(=O)[C@H](CCSC)NC(=O)C1=C(C=C(C=C1)NC[C@H](CS)N)C2=CC=CC=C2
Method in brief: as §1

Sequence of UniProt O94925 (O94925 whole entry, looked up): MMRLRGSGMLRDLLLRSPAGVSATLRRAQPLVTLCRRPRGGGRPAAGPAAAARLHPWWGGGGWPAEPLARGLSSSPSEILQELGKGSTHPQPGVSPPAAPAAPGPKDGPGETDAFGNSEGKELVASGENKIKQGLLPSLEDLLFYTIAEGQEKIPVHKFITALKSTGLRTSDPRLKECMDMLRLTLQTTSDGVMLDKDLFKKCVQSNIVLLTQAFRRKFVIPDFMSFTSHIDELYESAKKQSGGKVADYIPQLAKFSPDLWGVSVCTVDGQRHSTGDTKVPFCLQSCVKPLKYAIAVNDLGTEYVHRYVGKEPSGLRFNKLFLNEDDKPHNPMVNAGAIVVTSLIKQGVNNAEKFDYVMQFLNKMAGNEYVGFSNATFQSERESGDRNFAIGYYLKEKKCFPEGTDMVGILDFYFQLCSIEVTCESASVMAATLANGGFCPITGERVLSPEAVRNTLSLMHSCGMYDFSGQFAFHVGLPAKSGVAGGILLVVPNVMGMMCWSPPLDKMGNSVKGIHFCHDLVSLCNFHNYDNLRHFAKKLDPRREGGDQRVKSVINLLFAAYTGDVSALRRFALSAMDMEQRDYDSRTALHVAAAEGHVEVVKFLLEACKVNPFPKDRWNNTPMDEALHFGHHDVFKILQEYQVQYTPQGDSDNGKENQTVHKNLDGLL
Sequence of UniProt P31150 (P31150 whole entry, looked up): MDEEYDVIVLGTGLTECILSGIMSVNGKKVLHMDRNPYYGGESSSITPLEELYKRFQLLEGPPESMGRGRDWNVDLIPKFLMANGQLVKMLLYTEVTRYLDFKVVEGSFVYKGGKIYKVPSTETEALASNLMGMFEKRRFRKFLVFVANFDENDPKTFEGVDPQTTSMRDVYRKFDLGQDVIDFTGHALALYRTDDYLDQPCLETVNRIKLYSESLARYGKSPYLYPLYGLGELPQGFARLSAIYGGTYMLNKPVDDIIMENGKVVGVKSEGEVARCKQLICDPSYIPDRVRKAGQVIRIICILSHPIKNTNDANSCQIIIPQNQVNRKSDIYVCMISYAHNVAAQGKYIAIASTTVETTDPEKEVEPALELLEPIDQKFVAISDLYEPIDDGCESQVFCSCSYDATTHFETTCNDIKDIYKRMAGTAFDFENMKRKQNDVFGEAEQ
Sequence of UniProt Q96LB3 (Q96LB3 whole entry, looked up): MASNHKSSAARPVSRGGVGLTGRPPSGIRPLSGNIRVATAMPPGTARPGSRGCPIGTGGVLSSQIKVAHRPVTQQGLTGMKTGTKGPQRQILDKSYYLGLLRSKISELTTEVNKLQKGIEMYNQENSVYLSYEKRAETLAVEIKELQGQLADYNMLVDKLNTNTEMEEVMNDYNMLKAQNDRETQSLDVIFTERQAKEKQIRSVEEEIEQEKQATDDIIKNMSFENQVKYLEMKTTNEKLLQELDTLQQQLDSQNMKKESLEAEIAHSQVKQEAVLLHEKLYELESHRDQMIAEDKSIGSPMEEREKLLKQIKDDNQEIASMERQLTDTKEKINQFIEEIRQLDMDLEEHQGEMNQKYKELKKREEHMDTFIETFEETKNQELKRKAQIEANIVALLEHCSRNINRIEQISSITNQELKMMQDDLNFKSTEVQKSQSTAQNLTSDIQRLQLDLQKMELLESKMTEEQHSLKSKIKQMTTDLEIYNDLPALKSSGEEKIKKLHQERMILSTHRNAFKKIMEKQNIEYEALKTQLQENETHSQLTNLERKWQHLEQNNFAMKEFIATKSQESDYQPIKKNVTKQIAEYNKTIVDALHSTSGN
Sequence of UniProt Q9H0R4 (Q9H0R4 whole entry, looked up): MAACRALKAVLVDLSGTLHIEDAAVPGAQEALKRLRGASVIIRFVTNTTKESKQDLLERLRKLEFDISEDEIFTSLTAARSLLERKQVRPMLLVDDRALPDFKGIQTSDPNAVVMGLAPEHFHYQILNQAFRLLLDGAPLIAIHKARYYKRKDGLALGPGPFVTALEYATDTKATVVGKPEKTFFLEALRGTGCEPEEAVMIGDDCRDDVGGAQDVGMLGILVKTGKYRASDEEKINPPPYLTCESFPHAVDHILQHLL
Sequence of UniProt Q13547 (Q13547 whole entry, looked up): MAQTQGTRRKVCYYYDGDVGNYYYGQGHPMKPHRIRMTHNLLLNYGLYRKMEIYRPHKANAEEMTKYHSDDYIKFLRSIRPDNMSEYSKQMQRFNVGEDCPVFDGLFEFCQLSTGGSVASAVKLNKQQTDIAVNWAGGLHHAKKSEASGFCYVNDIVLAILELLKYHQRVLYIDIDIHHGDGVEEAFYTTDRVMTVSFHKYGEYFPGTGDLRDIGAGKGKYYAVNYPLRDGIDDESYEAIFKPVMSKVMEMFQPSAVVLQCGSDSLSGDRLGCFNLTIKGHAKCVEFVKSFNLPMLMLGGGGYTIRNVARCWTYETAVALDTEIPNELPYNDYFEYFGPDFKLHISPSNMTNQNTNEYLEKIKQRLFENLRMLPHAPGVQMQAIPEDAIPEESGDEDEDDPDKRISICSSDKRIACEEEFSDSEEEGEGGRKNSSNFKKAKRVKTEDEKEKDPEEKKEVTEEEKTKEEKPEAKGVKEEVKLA
Sequence of UniProt Q9UKN8 (Q9UKN8 whole entry, looked up): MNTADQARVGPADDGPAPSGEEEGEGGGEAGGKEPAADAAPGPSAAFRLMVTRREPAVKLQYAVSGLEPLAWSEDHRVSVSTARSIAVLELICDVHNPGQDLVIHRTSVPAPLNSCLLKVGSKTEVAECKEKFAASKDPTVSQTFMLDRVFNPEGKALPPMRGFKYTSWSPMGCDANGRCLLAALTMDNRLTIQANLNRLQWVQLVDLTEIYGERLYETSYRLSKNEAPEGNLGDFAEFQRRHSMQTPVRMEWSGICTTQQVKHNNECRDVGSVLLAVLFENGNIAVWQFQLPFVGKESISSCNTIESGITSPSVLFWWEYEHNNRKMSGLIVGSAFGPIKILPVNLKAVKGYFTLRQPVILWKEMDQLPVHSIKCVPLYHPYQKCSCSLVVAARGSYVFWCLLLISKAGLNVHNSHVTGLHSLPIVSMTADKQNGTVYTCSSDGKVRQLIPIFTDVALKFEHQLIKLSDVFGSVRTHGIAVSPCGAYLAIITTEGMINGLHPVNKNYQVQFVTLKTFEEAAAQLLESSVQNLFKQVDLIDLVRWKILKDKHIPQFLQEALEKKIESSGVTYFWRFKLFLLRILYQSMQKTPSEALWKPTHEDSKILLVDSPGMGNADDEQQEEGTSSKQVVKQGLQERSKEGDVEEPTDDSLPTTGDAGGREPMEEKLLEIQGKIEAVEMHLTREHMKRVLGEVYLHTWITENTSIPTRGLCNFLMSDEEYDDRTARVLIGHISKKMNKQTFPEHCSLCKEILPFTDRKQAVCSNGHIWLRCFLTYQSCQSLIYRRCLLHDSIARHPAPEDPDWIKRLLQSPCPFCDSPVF
Sequence of UniProt Q8TEQ6 (Q8TEQ6 whole entry, looked up): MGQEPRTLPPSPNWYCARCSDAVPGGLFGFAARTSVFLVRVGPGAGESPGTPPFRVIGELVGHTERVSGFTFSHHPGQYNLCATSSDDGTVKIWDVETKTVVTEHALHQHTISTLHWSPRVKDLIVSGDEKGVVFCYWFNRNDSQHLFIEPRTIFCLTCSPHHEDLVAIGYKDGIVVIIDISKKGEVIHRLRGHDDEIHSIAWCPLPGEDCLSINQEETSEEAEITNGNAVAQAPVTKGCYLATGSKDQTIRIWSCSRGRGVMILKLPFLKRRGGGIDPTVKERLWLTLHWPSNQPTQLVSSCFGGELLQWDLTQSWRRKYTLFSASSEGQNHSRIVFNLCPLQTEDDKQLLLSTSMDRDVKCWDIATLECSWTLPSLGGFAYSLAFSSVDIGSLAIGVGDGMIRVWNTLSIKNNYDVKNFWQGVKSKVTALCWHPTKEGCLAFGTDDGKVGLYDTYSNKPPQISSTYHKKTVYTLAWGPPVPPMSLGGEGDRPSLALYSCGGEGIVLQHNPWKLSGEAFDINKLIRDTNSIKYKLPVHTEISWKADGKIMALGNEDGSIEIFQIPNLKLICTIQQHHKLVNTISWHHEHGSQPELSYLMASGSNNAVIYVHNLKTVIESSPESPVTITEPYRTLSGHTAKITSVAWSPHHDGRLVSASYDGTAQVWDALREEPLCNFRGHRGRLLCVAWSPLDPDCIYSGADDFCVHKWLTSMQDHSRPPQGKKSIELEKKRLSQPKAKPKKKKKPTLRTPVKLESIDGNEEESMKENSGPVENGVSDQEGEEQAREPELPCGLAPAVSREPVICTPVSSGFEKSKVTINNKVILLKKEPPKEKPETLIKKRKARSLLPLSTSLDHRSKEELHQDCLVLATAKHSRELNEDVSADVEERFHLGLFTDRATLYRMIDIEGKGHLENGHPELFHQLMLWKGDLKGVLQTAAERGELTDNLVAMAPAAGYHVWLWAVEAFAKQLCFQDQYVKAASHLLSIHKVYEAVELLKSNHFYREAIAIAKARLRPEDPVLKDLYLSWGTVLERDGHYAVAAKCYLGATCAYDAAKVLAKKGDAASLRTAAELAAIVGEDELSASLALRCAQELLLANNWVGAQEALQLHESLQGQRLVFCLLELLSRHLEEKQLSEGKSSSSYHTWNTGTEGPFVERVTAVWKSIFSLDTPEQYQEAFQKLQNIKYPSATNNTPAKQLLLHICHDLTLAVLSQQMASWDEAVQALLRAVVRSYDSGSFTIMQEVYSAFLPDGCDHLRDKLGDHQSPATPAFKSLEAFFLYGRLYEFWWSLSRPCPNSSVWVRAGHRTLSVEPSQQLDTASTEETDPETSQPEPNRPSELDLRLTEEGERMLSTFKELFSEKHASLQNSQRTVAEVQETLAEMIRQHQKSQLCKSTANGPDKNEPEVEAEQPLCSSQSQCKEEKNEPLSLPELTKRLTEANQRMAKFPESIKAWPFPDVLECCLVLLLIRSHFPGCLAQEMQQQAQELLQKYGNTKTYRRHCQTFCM
Sequence of UniProt Q9Y3D6 (Q9Y3D6 whole entry, looked up): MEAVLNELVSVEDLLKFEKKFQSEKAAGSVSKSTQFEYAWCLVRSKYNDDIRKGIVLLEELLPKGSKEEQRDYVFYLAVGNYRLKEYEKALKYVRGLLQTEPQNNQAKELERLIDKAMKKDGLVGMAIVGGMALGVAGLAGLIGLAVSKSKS

Row | Target | log2 fold change [1] | log2 fold change [2] | log2 fold change [3] | log2 fold change [4] | log2 fold change [5] | log2 fold change [6] | log2 fold change [7] | log2 fold change [8] | log2 fold change [9] | log2 fold change [10] | log2 fold change [11] | log2 fold change [12] | log2 fold change [13] | log2 fold change [14] | log2 fold change [15] | log2 fold change [16] | log2 fold change [17] | log2 fold change [18] | log2 fold change [19] | log2 fold change [20]
1 | HRC (UniProt P23327) | 0.01 | 0.043 | -0.014 | -0.061 | -0.016 | -0.023 | 0.005 | -0.008 | -0.107 | -0.013 | 0.063 | 0.057 | 0.02 | -0.125 | 0.009 | -0.011 | 0.01 | -0.057 | -0.066 | 0.043
2 | GEMIN5 (UniProt Q8TEQ6) | -0.122 | -0.438 (active) | 0.034 | -0.014 | -0.007 | 0.042 | 0.015 | 0.046 | 0.019 | -0.094 | -0.014 | -0.035 | -0.192 | -0.053 | -0.02 | -0.216 (active) | 0.026 | 0.025 | 0.061 | -0.019
3 | FLNA (UniProt P21333) | -0.121 | -0.375 (active) | 0.078 | 0.063 | -0.074 | -0.004 | 0.029 | 0.019 | 0.052 | -0.12 | -0.076 | -0.161 | -0.017 | 0.052 | 0.106 | -0.042 | 0.1 | 0.017 | 0.089 | -0.053
4 | IFT74 (UniProt Q96LB3) | 0.125 | 0.01 | -0.319 | -0.061 | -0.057 | 0 | -0.051 | 0.031 | 0.025 | -0.05 | -0.079 | -0.001 | 0.048 | 0.259 | -0.223 | 0.028 | 0.06 | 0.003 | -0.055 | 0.075
5 | H2AFX (UniProt P16104) | 0.002 | 0.214 | -0.096 | -0.237 | -0.01 | 0.279 | -0.213 | -0.101 | 0.501 | 0.082 | -0.123 | 0.081 | 0.249 | 0.025 | -0.003 | 0.53 | 0.347 | 0.089 | -0.013 | 0.233
6 | FNTB (UniProt P49356) | 0.948 (active) | 0.707 (active) | 0.01 | 0.044 | -0.006 | -0.212 | 0.02 | 0.062 | -0.055 | -0.088 | 0.046 | 0.346 | -0.113 | 0.017 | -0.036 | 0.095 | 0.02 | -0.007 | -0.016 | 0.974 (active)
7 | IGF2BP2 (UniProt Q9Y6M1) | 0.176 | -0.076 | -0.063 | -0.203 | 0.016 | 0.076 | 0.01 | -0.044 | 0.432 | -0.016 | -0.122 | -0.035 | 0.209 | 0.168 | 0.044 | 0.147 | 0.446 | 0.145 | 0.106 | -0.066
8 | GTF3C4 (UniProt Q9UKN8) | -0.002 | -0.263 (active) | 0.001 | -0.001 | -0.003 | -0.003 | -0.024 | 0.012 | 0.007 | 0 | 0.06 | 0.021 | -0.03 | -0.009 | -0.005 | -0.081 | 0.029 | -0.001 | 0.043 | -0.01
9 | HDAC1 (UniProt Q13547) | -0.025 | -0.216 | 0.037 | -0.006 | -0.015 | 0.019 | 0.011 | -0.027 | 0.001 | -0.043 | -0.004 | -0.026 | -0.137 | 1.52 (active) | -0.163 | -0.15 | 0.023 | 0.04 | -0.046 | -0.062
10 | FIS1 (UniProt Q9Y3D6) | 0.005 | 0.046 | -0.023 | -0.002 | 0.025 | 0.008 | 0.01 | 0.016 | -0.189 | -0.075 | 0.333 (active) | 0.016 | -0.11 | -0.021 | -0.012 | -0.063 | 0.004 | 0.182 | -0.049 | -0.022
11 | IDH3A (UniProt P50213) | -0.031 | -0.01 | 0.004 | 0.063 | 0 | -0.027 | 0 | 0.008 | -0.064 | 0.033 | -0.004 | 0.008 | -0.056 | -0.058 | -0.026 | -0.023 | -0.031 | -0.026 | -0.01 | 0.002
12 | HDHD2 (UniProt Q9H0R4) | 0.011 | 0.049 | -0.007 | 0.073 | -0.012 | -0.063 | 0.053 | 0.017 | -0.058 | -0.096 | -0.004 | -0.077 | -0.028 | -0.016 | -0.017 | 0 | -0.049 | -0.048 | 0.016 | -0.018
13 | HDDC2 (UniProt Q7Z4H3) | 0.008 | 0.08 | 0.014 | -0.006 | 0.034 | -0.063 | 0.025 | 0.035 | -0.102 | -0.066 | 0.045 | 0.042 | -0.049 | 0.015 | 0.007 | -0.014 | -0.014 | 0.063 | 0.014 | -0.013
14 | GLS (UniProt O94925) | -0.271 | -0.366 (active) | 0.142 | 0.151 | -0.026 | -0.051 | 0.103 | 0.085 | -0.085 | -0.241 | 0.039 | -0.023 | -0.147 | 0.021 | -0.031 | -0.167 | 0.002 | -0.092 | 0.017 | -0.093
15 | GDI1 (UniProt P31150) | 0.018 | 0.113 | 0.025 | 0.022 | -0.031 | -0.068 | -0.015 | 0.027 | -0.082 | 0.008 | 0.017 | 0.012 | -0.067 | -0.025 | 0.012 | -0.046 | -0.042 | -0.015 | 0.006 | 0.009
